High-throughput results deposited in PubChem by National Center for Advancing Translational Sciences (NCATS).
HP1b chromo inh: inhibitors of HP1-beta chromodomain binding to methylated histone tails | P83916 | AlphaScreen HP1-beta / biotin-H3K9me3 peptide binding | Potency, µM (doses to about 114 µM), without a hit: at the highest dose activity change, negative = inhibition, most hits filed as inhibitors | 390,000 compounds, 0.56% hits; note: potency is the fitted concentration of half-maximal effect; nearly all actives have a fitted effect of over 70% in size
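HP1-beta protein (50 nM final) preincubated 30 min at room temperature with biotinylated H3(1-18)K9me3 peptide (50 nM) in PBS pH 7.4, 0.01% Tween-20, then compound added for 30 min. AlphaScreen streptavidin donor/nickel chelate acceptor beads (10 ug/mL final), 30 min dark, luminescence read.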
L3MBTL1 block: blocks human L3MBTL1; AID 485360; Potency, µM (top dose mostly 57.1 µM), inactives show at the top dose activity, negative = inhibition, usual class: inhibitors; Q9Y468; 230,000 compounds, 0.66% hits; AlphaScreen L3MBTL1–H3K9me1 peptide binding; note: potency is the fitted concentration of half-maximal effect; % is set by controls: 0 for no effect and ±100 for the full control effect; nearly all actives have a fitted effect of over 60% in size
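AlphaScreen assay: L3MBTL1 (50 nM final) was preincubated 30 min at room temperature with biotinylated H3(1-15)K9me1 peptide (75 nM final), then 30 min with library compounds; streptavidin donor and nickel chelate acceptor beads (10 ug/mL final) added, 30 min dark.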
BAZ2B block: blocks human BAZ2B. Q9UIF8. AlphaScreen BAZ2B-H3K14Ac peptide displacement. Potency, µM (highest dose often 114 µM), inactives show top-dose activity change, negative = inhibition, hits mostly inhibitors. 360,000 compounds, 4.4% hits; note: potency is the fitted concentration of half-maximal effect; % is set by controls: 0 for no effect and ±100 for the full control effect; nearly all actives have a fitted effect of over 60% in size
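Multi-concentration screen (max 110 uM) measuring displacement of acetylated histone H3 peptide from BAZ2B by AlphaScreen, using 50 nM protein, 50 nM peptide and 10 ug/mL streptavidin donor plus Ni-chelate acceptor beads.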
JMJD2A Tudor: blocks the human JMJD2A Tudor domain; AlphaScreen JMJD2A-Tudor / H3K4me3 peptide binding; Potency, µM (top dose mostly 114 µM), without a hit: top-dose activity change, negative = inhibition, actives largely listed as inhibitors; 390,000 compounds, 4.4% hits; AID 504339; note: potency is the fitted concentration of half-maximal effect; % is set by controls: 0 for no effect and ±100 for the full control effect; nearly all actives have a fitted effect of over 50% in size
PI5P4Ka inh: inhibitors of human PI5P4K alpha; P48426; 330,000 compounds, 1.2% hits; max response, %; PI5P4Kalpha enzyme, ADP-Glo luminescence, 60 min; active compounds read low; AID 652105; active = max response of -50% or lower; inconclusive = between -30% and -50%; inactive = -30% or higher; note: value at the top dose of about 77 µM; % is set by controls: 0 for no effect and ±100 for the full control effect
Target sequence (P48426 whole entry, looked up): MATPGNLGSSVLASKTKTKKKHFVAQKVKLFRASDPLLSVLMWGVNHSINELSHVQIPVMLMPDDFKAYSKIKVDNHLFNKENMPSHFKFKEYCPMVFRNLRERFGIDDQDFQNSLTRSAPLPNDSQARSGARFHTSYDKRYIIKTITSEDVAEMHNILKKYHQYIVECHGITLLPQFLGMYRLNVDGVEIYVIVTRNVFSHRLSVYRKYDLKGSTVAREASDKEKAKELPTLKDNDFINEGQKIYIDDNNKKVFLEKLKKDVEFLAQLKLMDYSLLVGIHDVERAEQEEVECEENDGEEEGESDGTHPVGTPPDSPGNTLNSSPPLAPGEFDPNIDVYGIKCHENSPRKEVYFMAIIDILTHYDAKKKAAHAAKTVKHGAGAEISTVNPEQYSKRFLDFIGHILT
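Compounds were pin-transferred onto PI5P4Kalpha and substrate in HEPES pH 7.4 buffer with EGTA, CHAPS and 5% DMSO. ATP (5 microM final) started the reaction, which ran 60 minutes at room temperature before ADP-Glo detection.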
G9a block: G9a (human) methyltransferase inhibition. G9a H3K9 monomethylation, AlphaScreen, 2 h. Potency, µM (series often up to 102 µM), for the others: at the highest dose activity, negative = inhibition, hits mostly inhibitors. 350,000 compounds, 8.8% hits. AID 504332. Q96KQ7; note: potency is the fitted concentration of half-maximal effect; % is set by controls: 0 for no effect and ±100 for the full control effect; nearly all actives have a fitted effect of over 75% in size
Target sequence (Q96KQ7 913-1193 limits assumed): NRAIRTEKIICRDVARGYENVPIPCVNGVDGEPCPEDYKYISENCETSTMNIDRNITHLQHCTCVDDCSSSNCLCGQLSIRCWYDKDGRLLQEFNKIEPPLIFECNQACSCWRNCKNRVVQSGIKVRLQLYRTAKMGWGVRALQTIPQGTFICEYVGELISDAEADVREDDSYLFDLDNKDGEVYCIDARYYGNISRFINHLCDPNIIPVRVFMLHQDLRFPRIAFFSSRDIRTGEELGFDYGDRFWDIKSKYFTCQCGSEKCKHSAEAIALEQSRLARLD
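Step 1: enzyme (final 20 nM) with compound, 15 min RT. Step 2: substrate peptide 500 nM and SAM 20 uM, 2 h RT. Step 3: anti-H3K9me1 antibody and AlphaScreen beads, 10 min, then plate read.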
Starred values were filed as active, the others as inactive; ? = inconclusive; nt = no result shown; [ ] = another dose, or the depositor's remark. In the library only some 11% were active in any assay of this set; here they are far more common. Unless noted, calls come from the whole dose curve; as a rule, active = well fitted inhibition curve with a large enough effect; inconclusive = small, poorly fitted or top-dose-only effect; inactive = no such curve, though single readings can be large or run the other way.

SMILES	HP1b chromo inh	L3MBTL1 block	BAZ2B block	JMJD2A Tudor	PI5P4Ka inh	G9a block
Cc1ccc(/C=N/Nc2nc3ccccc3s2)o1	-17%	-11%	?	?	11	?
CCc1ccc(NCc2cc3ccc(OC)cc3n(CC(=O)Nc3ccc(C(C)C)cc3)c2=O)cc1	17%	nt	?	-16%	nt	-29%[59 µM]
Cc1oc(/N=C/c2cccc3ccccc23)c(C#N)c1C	-36%	6%	-5%	35µM*	nt	-13%[59 µM]
CCOc1ccccc1CNC(=O)c1nc(-c2ccc(Cl)cc2)n2c1CCCCC2	-15%	nt	10µM*	?	nt	10µM*
O=c1c2cc3c(cc2nc2sc(Nc4cccc([N+](=O)[O-])c4)nn12)OCO3	43%	nt	?	-18%	nt	1.4µM*
N#Cc1c(/N=C/c2ccc(-c3ccccc3C(=O)O)o2)sc2c1CCCC2	-33%	nt	45µM*	79µM*	-14	32µM*
Oc1c(C(c2ccccc2)N2CCN(Cc3ccccc3)CC2)sc2nc(-c3ccco3)nn12 (stereo not given)	-9%	nt	-34%	-25%	nt	?
CCCc1nnc(NC(=O)Cc2coc3ccc(C)cc23)s1	50%	nt	0%	-9%	nt	10%[59 µM]
Cc1ccc(/C=C/C(=O)OCn2nnc3ccccc3c2=O)o1	15%	nt	-34%	-3%	0	?
CCOc1ccccc1N1CCN(S(=O)(=O)c2cc(C)ccc2OC)CC1	18%	5%	0%	-13%	3	nt
CC(C)c1ccc(C(=O)NNC(=O)c2n[nH]c(=O)c3ccccc23)cc1	27%	1%	8%	-15%	-20	5µM*
CCCCCOC(=O)CSc1nc2c(c(=O)[nH]c(=O)n2C)n1Cc1ccc(Cl)cc1	9%	-8%	3%	-15%	-1	40µM*
CCOc1ccc(NC(=O)CC2C(=O)N(CC)C(=S)N2CCNC(C)=O)cc1 (stereo not given)	13%	0%	4%	-7%	-3	-6%
Cc1cc(C(=O)NCCCN2CCN(C3CCCCC3)CC2)n(-c2ccccc2)n1	19%	-6%	-3%	-22%	-8	-27%
COCCCNCCCCOc1cccc(Br)c1	-13%	10%	?	2.5µM*	-6	28µM*
CCN=c1scc(-c2ccc(F)cc2)n1/N=C/c1ccccn1	?	-26%	nt	?	-3	16µM*
COc1cccc(NC(=S)NNC(=O)C(C)n2nc(C)c([N+](=O)[O-])c2C)c1 (stereo not given)	19%	-2%	-4%[57.1 µM]	-6%	nt	40µM*
Cc1ccc(/C=N/Nc2cc(C)nc(NCc3ccccc3)n2)cc1	-13%	-23%	?	?	-4	32µM*
COc1ccc2[nH]c(C)c(C(=O)CN3CCOCC3)c2c1	19%	nt	?	-5%	5	?
CC(C)c1ccc(Nc2nnc(SCC(=O)Nc3ncc(S(=O)(=O)c4ccc([N+](=O)[O-])cc4)s3)s2)cc1	14%	2%	-20%	-14%	?	35µM*
COc1ccc(CCNC(=O)c2cnn(-c3ccc(F)cc3)c2C2CCN(C(=O)OC(C)(C)C)CC2)cc1OC	-7%	nt	3%[57.1 µM]	-25%	nt	-44%[59 µM]
CCOc1ccc(CC(=O)NNC(=O)/C=C/C(=O)O)cc1	15%	0%	-29%	-27%	-2	32µM*
Cc1cc2c(s1)c1cnn(Cc3cccc(F)c3F)c(=O)c1n2C	nt	nt	nt	-12%	nt	nt
CN(C)NC(=S)NC(=O)C12CC3CC(CC(C3)C1)C2	10%	-27%	?	?	2	-42%
CCOC(=O)N1CCN(C(=O)c2ccc3nc(N4CCC(C)CC4)sc3c2)CC1	7%	4%	-1%	-13%	7	20%[0.0925 µM]
SMILES	HP1b chromo inh	L3MBTL1 block	BAZ2B block	JMJD2A Tudor	PI5P4Ka inh	G9a block
COc1ccc(CNC(=O)CSc2nc(SC)ns2)cc1	22%	nt	-7%	-13%	0	45µM*
CCc1nc2sc3c(=O)[nH]cnc3c2c2c1CSC(C)(C)C2	16%	-6%	?	-33%	?	2.2µM*
CCCOc1ccc(/C(O)=C2/C(=O)C(=O)N(c3ccccn3)C2c2ccc(OC)cc2)cc1C (stereo not given)	20%[57 µM]	nt	-19%	-32%	-25	?
COc1cccc(NC(=O)C2CCN(Cc3cnn(-c4ccccc4)c3-n3cccc3)CC2)c1	4%	nt	-6%	?	2	?
S=c1nc[nH]c2c1[nH]c1ccc(Cl)cc12	72%	nt	-1%	4.5µM*	3	1.4µM*
Cc1cn2c(=O)cc(COC(=O)c3ccc(NC(=O)C(C)Oc4ccccc4)cc3)nc2s1 (stereo not given)	36%	nt	-29%	-3%	nt	18%[59 µM]
Cc1cc(N)ccc1N1CCCC1	50µM*	-14%	45µM*	20µM*	-72*	?
CC(c1ccco1)N(C(=O)c1ccc(Cl)c([N+](=O)[O-])c1)c1ccccn1 (stereo not given)	18%	nt	-32%	-27%	-2	-30%
Cc1ccc(S(=O)(=O)CCC(=O)Nc2ccc(Br)cc2)cc1	50%	nt	-2%	-8%	7	?
CC1(C)Cc2c(c(=S)nc(-c3ccccc3)n2CCOCCO)CO1	35%	-3%	-23%	-13%	8	-43%[59 µM]
CCOC(=O)CN1CC23C=CC(O2)C(C(=O)N2CCN(c4ccc(F)cc4)CC2)C3C1=O (stereo not given)	22%	-6%	-2%	-21%	3	-50%
CCCCC[n+]1ccn(-c2nc3ccccc3nc2[N-]S(=O)(=O)c2ccccc2)c1	16%	10%	20µM*	-3%	-5	-34%
COc1ccc(NC(=O)CSC2=Nc3ccccc3C3=NC(Cc4ccccc4)C(=O)N23)cc1 (stereo not given)	-11%	nt	-17%	-25%	nt	-27%[59 µM]
COc1nc(NCCN2CCOCC2)nc(Nc2ccccc2)n1	61%	nt	4%	-10%[11.4 µM]	1	1%[12.7 µM]
CCN(C(=O)CSc1nncn1-c1ccccc1)c1c(N)n(Cc2ccccc2)c(=O)[nH]c1=O	13%	-10%	-2%	-9%	2	?
CCOC(=O)N1CCN(S(=O)(=O)c2ccc(C(=O)NNc3nc4c(C)cc(C)cc4s3)cc2)CC1	5%	-29%	-11%	?	0	45µM*
COc1cc(/C=N/NC(=O)C(Cc2c[nH]c3ccccc23)NC(=O)OCC(C)C)cc([N+](=O)[O-])c1O (stereo not given)	-30%	-20%	50µM*	?	1	?
Cc1ccc(OCC(=O)Nc2ccc(S(=O)(=O)Nc3ccccn3)cc2)cc1C	26%	22%	-4%	-9%	-6	50µM*
Cc1ccc(-c2nc(CS(=O)CC(=O)NCc3ccc(Cl)cc3)c(C)o2)cc1 (stereo not given)	26%	nt	-20%	-25%	12	?
Cc1ccc(/C=N/Nc2nc(C(C)(C)C)cs2)o1	?	-4%	45µM*	45µM*	1	10µM*
C#CCOCCOCCOCCNc1nc(N2CCN(C(=O)CCCCCCCCCCNC(=O)[C@H](CO)n3cc(CCCSC)nn3)CC2)nc(N2CCN(C(=O)CCCCCCCCCCNC(=O)[C@H](CCCCN)n3cc(CCO)nn3)CC2)n1	?	1%	nt	56µM*	-51*	nt
O=C(Nc1ccc(F)cc1)c1cccc(N2CCCS2(=O)=O)c1	34%	nt	1%	2%	nt	7%[59 µM]
